Results reported in PubChem BioAssay (NCI).
Where “and” joins values, the source holds several entries; their conditions need not be identical. Identical values can stand only once. About 83,000 compounds went through this panel and 20% of them were active in at least one assay; those are over-represented in the sample as a whole.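 The endpoint reported here, percent growth, reads 100 for growth as untreated, 0 for no net growth and -100 for all cells dead.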 Calls of active or inactive are those of the source. The calls were made as follows: active = growth percent below 10; inactive = the rest.

What was measured:
Experiment in all cases: NCI-60 one-dose screen, 48 h (100 = growth as untreated, 0 = no growth, -100 = all killed)
Conditions in all cases: 10 µM unless noted
[1] = system: SR leukemia
[2] = system: RPMI-8226 leukemia
[3] = system: OVCAR-8 ovarian
[4] = system: OVCAR-4 ovarian
[5] = system: SK-OV-3 ovarian
[6] = system: IGROV1 ovarian
[7] = system: OVCAR-3 ovarian
[8] = system: HS 578T breast
[9] = system: NCI/ADR-RES ovarian
[10] = system: OVCAR-5 ovarian

Measured: growth

Cc1ccc(S(=O)(=O)n2ccnc2)cc1
inactive: [1] 140% | [2] 100% | [3] 100% | [4] 102% | [5] 123% | [6] 75.5% | [7] 101% | [8] 111% | [9] 101%

C(#CCN1CCOCC1)CCCN1CCOCC1
inactive: [2] 112% | [3] 105% and 106% | [4] 102% | [5] 104% and 106% | [6] 116% and 106% | [7] 116% and 111% | [8] 112% and 114% | [9] 105% and 104%

COc1ccc(/C=N/Nc2nc3ccccc3s2)cc1
inactive: [2] 104% | [3] 105% | [10] 103% | [5] 90% | [7] 86.4% | [8] 105% | [9] 98.7%

CC(=O)Nc1ccc(OC(C)=O)cc1
-11.9% (active) and 106% (inactive): [9]
-25.4% (active) and 104% (inactive): [2]
-4.1% (active) and 121% (inactive): [5]
inactive: [10] 35.7% and 97.5% | [8] 29.7% and 118%
2.02% (active) and 113% (inactive): [7]
8% (active) and 101% (inactive): [3]

OCc1ccccc1F
inactive: [2] 106% | [3] 83.3% | [10] 76.9% | [4] 97.5% | [5] 87% | [6] 85.7% | [9] 75.7%

Cn1c(N)c(N=O)c(=O)n(C)c1=O
inactive: [2] 104% and 116% | [3] 96.8% and 104% | [4] 111% and 103% | [5] 111% and 118% | [6] 105% | [7] 109% and 90.7% | [8] 112% and 94.4% | [9] 97.6%

O=C1C=CC(=O)N1Cc1ccco1
inactive: [2] 107% | [3] 85.6% | [4] 106% | [5] 94.2% | [6] 69.7% | [8] 117% | [9] 76.6%

O=C(/C=C/C=C/c1ccc2c(c1)OCO2)N1CCCCC1
inactive: [2] 102% and 124% | [3] 101% and 97.4% | [10] 96.4% | [4] 103% and 96.8% | [5] 101% and 102% | [7] 121% and 104% | [9] 98% and 106%
105% (inactive) and 6.71% (active): [6]

CC1CC(O)CC(C)(C)C1.CC1CC(O)CC(C)(C)C1.CC1CC(O)CC(C)(C)C1.CC1CC(O)CC(C)(C)C1.[Ti] (stereo unspecified)
inactive: [2] 96.5% | [3] 106% | [4] 127% | [5] 91.4% | [7] 122% | [8] 99.9% | [9] 99.1%

O=C1C2=C(Nc3cc(Cl)ccc3N2)OC1c1c[nH]c2ccc(COc3ccccc3)cc12 (stereo unspecified)
inactive: [2] 59.3% | [3] 46.9% | [4] 31.8% | [5] 26.7% | [7] 55.1% | [8] 29.6% | [9] 51.4%

O=C(OCc1ccccc1)c1ccccc1
inactive: [2] 99.5% | [3] 101% and 95.7% | [4] 108% | [5] 99.1% and 93.6% | [6] 120% and 87.4% | [7] 116% | [9] 107% and 99.7%

O=C(O)C(Cc1ccc(OS(=O)(=O)Cc2ccccc2)cc1)NS(=O)(=O)Cc1ccccc1 (stereo unspecified)
inactive: [2] 110% and 102% | [3] 105% | [4] 99.8% and 109% | [5] 112% and 120% | [6] 106% and 121% | [7] 111% and 109% | [9] 105% and 112%

COC(=O)C(Cc1cn(C(C)=O)c2ccccc12)P(=O)(OC)OC (stereo unspecified)
inactive: [2] 101% | [3] 106% | [10] 103% | [4] 87% | [5] 113% | [6] 113% | [7] 106% | [8] 94.2% | [9] 95.3%

CCOP(C)(=O)/C(Cc1ccc(OC)c(OC)c1)=N\O (stereo unspecified)
inactive: [2] 99.3% | [3] 114% | [10] 96.6% | [4] 107% | [5] 115% | [6] 104% | [8] 94.9% | [9] 95.7%
